# From PubChem BioAssay (NCI)
# The panel holds about 83,000 compounds, 20% with a hit somewhere; the sample as a whole holds those more often.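 48-hour exposure, single concentration, 96-well plates; percent growth endpoint where 0 means no net growth. Active: below 10.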 Unmarked numbers belong to inactive results. Calls of active or inactive are those of the source.
# System: UO-31 renal
# Experiment: NCI-60 one-dose screen, 48 h (100 = growth as untreated, 0 = no growth, -100 = all killed)
# Details: 10 µM unless noted
row,Compound,growth
1,O=C1Nc2ccccc2/C1=C\c1cccc(/C=C2/C(=O)Nc3ccccc32)n1,-82.5% (active)
2,COc1ccc(/C=N/NC(=O)c2cccc3cc[nH]c23)cc1O,60.4%
3,CCN1C(=O)N(CC)C2C1NN=c1s/c(=C3\C(=O)Nc4ccccc43)c(=O)n12 (stereo not drawn),42.9%
4,CC(C)(O)C1CCCN1C(=O)c1ccccc1I (stereo not drawn),82.7%
5,O=C1NC(=S)NC(=O)C1=Cc1cccc(C=C2C(=O)NC(=S)NC2=O)c1,91%
6,Cn1c2c(Cl)c(Cl)ccc2c2cc(N)[nH]c(=O)c21,54.4%
7,COc1ccc(-c2cnnc3c(-c4cccc(C(F)(F)F)c4)cnn23)cc1,57.6%
8,O=C1Nc2c(ccc(Cl)c2Cl)/C1=C/c1ccc([N+](=O)[O-])cc1,79.7%
9,COc1ccc(-c2nc(SCC(C)C)nc(N/N=C(/C)c3ccc(OC)c(OC)c3)c2C#N)cc1,54.4%
10,NS(=O)(=O)c1cccc(NC(=O)C(=O)C2C(=O)Nc3ccccc32)c1 (stereo not drawn),67.2%
11,O=S(=O)(c1cccc(NC2=Nc3cccc4cccc2c34)c1)N1CCCC1,67.5%
12,CCOC(=O)c1c(SC)nn(-c2cc(=O)[nH]c3ccc(Br)cc23)c1N,81%
13,CC(=O)c1c[nH]c2ccc(-c3ccnc(Nc4ccc(NC(=O)C5CCCC5)c(CN5CCOCC5)c4)n3)cc12,2.12% (active)
14,COc1ccc(/C=C(/c2ccccc2)[N+](=O)[O-])cc1,-100% (active)
15,O=C1Nc2c(ccc(Cl)c2Cl)/C1=C/c1ccccn1,73.3%
16,CCN(CCNc1cc(OC)cc2cccnc12)CCc1ccccc1,70.8%
17,COc1cc2nc(-c3ccc(C#N)cc3)[nH]c(=O)c2cc1OC,97.4%
18,CCCOc1nc(SCCC)nc2c1cnn2-c1ccccc1,91.9%
19,O=S(=O)(c1ccccc1)N1CCCc2ccccc21,80.4%

row,Compound,growth
1,O=C(Nc1ccc(Cl)cc1)Nc1ccc(Cl)c(Cl)c1,9.73% (active)
2,COc1cc(NCC(O)CN(CC(C)C)C2CCCC2)c2ncccc2c1 (stereo not drawn),71.7%
3,COc1ccc(Nn2c(SCC(=O)Nc3nc(-c4ccc(Cl)cc4)cs3)nc(C)c2C)cc1,39.4%
4,COc1cccc2c1C(=O)c1c(O)c3c(c(O)c1C2=O)C[C@@](O)(C(=O)CO)C[C@@H]3O[C@H]1C[C@H](N)[C@@H](O)[C@H](C)O1,11.8%
5,Clc1ccc(N2N=C(c3cccc(Nc4ccncc4)c3)CC2c2ccc3c(c2)OCO3)cc1 (stereo not drawn),41.9%
6,O=C(N/N=C/c1ccncc1)c1ccccc1Nc1cccc(C(F)(F)F)c1,60.9%
7,COc1ccc(Cc2nc3cc(OC)c(OC)cc3c(=O)[nH]2)cc1,69.6%
8,COc1ccc(-c2c[nH]c(C(=O)O)c2-c2cc(OC)c3c(c2OC)OCO3)cc1,90.3%
9,Clc1ccc(N2N=C(c3cccc(Nc4ccncc4)c3)CC2c2ccccc2)cc1 (stereo not drawn),83.1%
10,COc1ccc(Cn2nc(-c3cc(OC)c(OC)c(OC)c3)c3c2CCc2cnoc2-3)cc1OC,32.7%
11,COc1cc2nnn3c4ncccc4c(N=O)c3c2cc1OC,-6.2% (active)
12,Clc1nc(Cl)c2ncn(CC3(Cn4cnc5c(Cl)nc(Cl)nc54)COC3)c2n1,-97.7% (active)
13,C(=N\Nc1ncc(-c2cc3cc4c(cc3o2)OCO4)s1)/c1c[nH]c2ccccc12,-96.5% (active)
14,COc1ccc(-c2nn(Cc3ccccc3)c3c2-c2oncc2CC3)cc1OC,75%
15,COc1cc(/C=C/C(=O)c2c(C)oc3nc[nH]c(=O)c23)ccc1O,84.3%
16,CCc1nc(C)cn1C(=O)OCc1nc2nc(Cl)nc(N3CCOCC3)c2[nH]1,-100% (active)
17,O=C(Nc1ccccc1)Oc1ccccc1-c1ccccc1,57.7%
18,COc1ccc(C(O)c2cc3c(N)c(C(=O)Nc4ccccc4)sc3nc2C)cc1 (stereo not drawn),19.1%
19,CCC(C)N(CCNc1cc(OC)cc2cccnc12)CCC(C)C (stereo not drawn),77.8%
